From PubChem BioAssay (NCI) come the findings set out here.

This is part of a sample that, as a whole, favours compounds with a hit. Of some 83,000 tested, about 20% had one in any assay.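 Percent growth is the endpoint: 0 to 100 indicates growth inhibition (40 means 60% inhibition), 0 means no net growth, and negative values indicate cell death.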 A number with no mark means an inactive call. The source made the active and inactive calls. Rule for the calls: active = growth percent below 10; inactive = the rest.

Common to all, as to experiment: NCI-60 one-dose screen, 48 h (100 = growth as untreated, 0 = no growth, -100 = all killed)
Holding throughout (settings): 10 µM unless noted

Test [1] has as its system SK-MEL-2 melanoma.
Test [2] has as its system EKVX NSCLC.
Test [3] relates to SN12C renal.
In test [4] the test system is UO-31 renal.
The subject of test [5] is TK-10 renal.
Test [6] deals with ACHN renal.
Test [7] has as its system CAKI-1 renal.
Test [8] has as its system A498 renal.
Test [9] deals with CCRF-CEM leukemia.
Test [10] relates to MOLT-4 leukemia.
Test [11] relates to RPMI-8226 leukemia.
Test [12] deals with OVCAR-8 ovarian.
The test system of test [13] is OVCAR-5 ovarian.
The subject of test [14] is OVCAR-4 ovarian.
In test [15] the test system is SK-OV-3 ovarian.
Test [16] concerns IGROV1 ovarian.
Test [17] deals with OVCAR-3 ovarian.
The test system of test [18] is HS 578T breast.
For test [19], the system named is NCI/ADR-RES ovarian.

Regarding `C[C@@H](C[C@H](CCOCc1cccnc1)c1ccccc1)c1cc2ccccc2o1`, the growth in [1] is 89.7%; in test [2] it was 94.2%; in test [3] it was 95.1%; in [4], 75.9%; in test [5], 95.3%; in test [6], 93.1%. The growth in test [7] is 77.6%; in test [8], 101%; in test [9], 94.1%; in test [10] it was 84.1%; in test [11], 75%; in [12], 88.6%. Further, the growth was 87.8% in test [13]; 81.6% in [14]; 84.7% in test [15]; 83.8% in [16]; 94% in test [17]; 85.1% in [18]. Also, the growth in [19] was 97.9%.

With `CCOC(=O)C(=CNc1ccccc1[N+](=O)[O-])C(=O)OCC`, the growth in [1] is 101%; in test [2], 114%; in [3], 94.2%; in test [4] it was 78.2%; in test [5] it was 106%; in [6], 86%. In addition, the growth in [7] is 98.9%; in test [8] it was 64.1%; in test [9], 93.7%; in test [10], 96.1%; in test [11], 92.6%; in test [12], 101%. Further, the growth in [13] was 96.4%; in [14], 110%; in test [15], 110%; in test [16] it was 107%; in test [17], 105%; in test [18], 98.6%. The growth in test [19] is 101%.

As to `c1ccc2[nH]c(SSc3nc4ncncc4[nH]3)nc2c1`, the growth in test [1] was 57.2%; in test [2], 67.5%; in test [3], 42.3%; in test [4], 31.6%; in test [5], 30%; in test [6], 32.2%. Besides, the growth in test [7] is -46.4% (active); in test [8], 61.7%; in test [9], 24.7%; in test [10], 26%; in test [11] it was 14.6%; in test [12], 23%. For the same compound, the growth is 44.6% in test [13]; 24.1% in [15]; 43.5% in test [16]; 22.9% in test [17]; 59.7% in test [18]; 26.2% in [19].

Consider `Oc1ccccc1-c1nc2ccccn2c1NCCN1CCOCC1`, for which the growth in [1] is 106%; in [2], 102%; in [3], 97.1%; in test [4], 89.9%; in [5], 94.8%; in test [6], 95.3%. Moreover, the growth is 86.9% in test [7]; 89.5% in test [8]; 94.3% in [9]; 97.5% in test [10]; 93.2% in test [11]; 100% in [12]. The growth in test [13] was 91.6%; in [15], 76.5%; in test [16], 103%; in [17] it was 97.3%; in test [18] it was 89.5%; in test [19] it was 104%.

Turning to `Cc1ccc(NC(=O)C(Cl)Cl)cc1`, the growth in test [1] is 83.6%; in test [2] it was 109%; in [3], 98.9%; in [4] it was 83%; in [5], 94.3%; in test [6], 100%. For the same compound, the growth in test [7] was 103%; in [8], 80.9%; in test [9], 100%; in test [10], 14.2%; in test [11] it was 97%; in [12], 99.5%. The growth in test [13] is 98.5%; in test [14] it was 116%; in [15], 105%; in [16], 95.4%; in [17] it was 112%; in test [18], 102%. The growth in test [19] was 99.9%.

Regarding `CC(C)c1ccc(NC(=O)Cc2ccc(Nc3ncnc4cc(-c5cnn(CCN(C)C)c5)ccc34)cc2)cc1`, the growth in [1] is 65.7% [30 µM]; in test [2], -49.6% [30 µM] (active); in test [3] it was -95.9% [30 µM] (active); in test [4] it was -72.9% [30 µM] (active); in [5] it was -57.3% [30 µM] (active); in test [6], -71.5% [30 µM] (active). In addition, the growth is -40.7% [30 µM] (active) in [7]; 42.2% [30 µM] in [8]; -28.2% [30 µM] (active) in test [9]; -50.9% [30 µM] (active) in test [10]; -27.5% [30 µM] (active) in test [12]; -98.9% [30 µM] (active) in test [13]. For the same compound, the growth was -83.1% [30 µM] (active) in [14]; -30.6% [30 µM] (active) in test [15]; -69.7% [30 µM] (active) in test [16]; -89.6% [30 µM] (active) in test [17]; -60.6% [30 µM] (active) in [18]; 52.4% [30 µM] in [19].

On to `CS(=O)(=O)c1ccc(-c2[nH]c3ccc(F)cc3c2/C=N/O)cc1`, for which the growth is 94.9% in [1]; 98.4% in [2]; 99.1% in test [3]; 82.5% in [4]; 99.4% in test [5]; 97% in test [6]. The growth in [7] was 81.4%; in [8] it was 99.2%; in test [9], 92.9%; in [10], 92.9%; in test [11], 90.4%; in test [13], 91.4%. The growth in test [14] is 97.1%; in test [15], 69.8%; in test [16], 89.9%; in test [17], 99.8%; in test [18], 92.2%; in test [19], 107%.

`CCOc1cc(C2C(Cl)C(=O)N2n2cnnc2)ccc1O` (stereo unspecified): the growth in test [1] is 100%; in test [2] it was 109%; in test [3] it was 98.6%; in test [4] it was 86%; in test [5], 99.1%; in test [6], 96.7%. Further, the growth in test [7] was 85.3%; in test [8] it was 101%; in [9], 93.6%; in test [10], 100%; in [11], 103%; in test [12], 95.5%. Also, the growth was 106% in test [13]; 98.2% in test [14]; 82.4% in test [15]; 104% in test [16]; 96.4% in test [17]; 88.7% in test [18]. For the same compound, in test [19], the growth is 100%.

On to `CCCCN(CCCC)CCCn1c(=O)c2sc3ncccc3c2n2nnc(-c3ccccc3)c12`, for which the growth is 107% in [1]; -3.24% (active) in test [2]; 99.3% in test [3]; 48.1% in test [4]; 118% in [5]; 97% in [6]. For the same compound, the growth in test [7] was -87.9% (active); in [8] it was 117%; in test [9], 90.8%; in [10] it was 94.5%; in test [11], 96.4%; in [12], 96.4%. Moreover, the growth in test [13] is 97.1%; in [14], 103%; in [16], 80.5%; in test [17], 120%; in test [18], 110%; in [19], 108%.
